PfHsp40 rescue = compounds rescuing yeast from Plasmodium falciparum HSP40 toxicity; S. cerevisiae expressing PfHsp40, growth rescue, ATP luminescence; growth rescue, % at 12.5 µM; actives 0.68% (n = 340,000); AID 504582; in the data active = growth rescue above about 28%, passing the limit was not always enough;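 note: yeast W303a lacking pdr1 and pdr3 grown in galactose medium; growth measured after three days at 30 °C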
PrP 5UTR inh = suppresses PrP 5' UTR mRNA reporter expression; cell-based PrP 5' UTR mRNA reporter, plate reader; inhibition, % (test concentration not listed); actives 0.35% (n = 340,000); AID 488862; in the data active = inhibition above about 52%; note: 0 = median of the neutral control wells
BJeLR viability = BJeLR cell viability loss. BJeLR (HRASV12) viability, CellTiter-Glo ATP luminescence, 48 h. inhibition, % (test concentration not listed). actives 0.17% (n = 300,000). AID 1554; in the data active = inhibition above about 50%
PriA SSB inh = K. pneumoniae PriA-SSBct interaction inhibition; AlphaScreen SSBct-PriA binding, biotinylated peptide; inhibition, % at 33 µM; actives 0.6% (n = 430,000); AID 1272365; in the data active = inhibition mostly above about 37%, no sharp cut-off; inactive = mostly below about 20%;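 note: plate controls were negative control peptide for no effect and reference peptide for full effect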
Yp Topo-I inh = blocks Yersinia pestis topoisomerase I activity; activity, % at 10 µM; Y. pestis Topo-I cleavage product accumulation, plate reader; actives 0.064% (n = 360,000); in the data active = activity above about 50%, passing the limit was not always enough
PrPC TRFRET = inhibitors of human cell surface prion protein PrPC; AID 720596; TR-FRET read-out; inhibition, % at 13.8 µM; actives 0.43% (n = 370,000); P04156; in the data active = inhibition above about 24%; note: 0% = median of the test wells and 100% = reference compound wells
PrPC confirm = cell surface PrPC inhibition, TR-FRET confirmation; inhibition, % at 13.8 µM; actives 65% (n = 1,500); AID 743200; shares compounds with PrPC TRFRET; cell surface PrPC level; in the data active = inhibition above about 25%
LD9 tox = LD9 cell cytotoxicity, PrPc inhibitor counter-screen. shares compounds with PrPC TRFRET. LD9 cells cytotoxicity, luminescence viability. inhibition, % at 13.8 µM. actives 29% (n = 1,500); in the data active = inhibition above about 9.5%
An asterisk follows results filed as active; . = not tested or not shown. Only some compounds are listed: those with a hit (about 1.7% of all), similar ones and a draw of the others.

SMILES | PfHsp40 rescue | PrP 5UTR inh | BJeLR viability | PriA SSB inh | Yp Topo-I inh | PrPC TRFRET | PrPC confirm | LD9 tox
Cc1cc(Cl)c(S(=O)(=O)N2CCCC2)cc1OCC(=O)NC1CCCCC1 | 1 | -14 | -5 | -14 | 13 | 26* | 16 | 0
Cc1cc2cc(CNC(=O)Nc3ccc(Cl)c(Cl)c3)ccc2n1C | 0 | -20 | -23 | 5 | -31 | 33* | 22 | -8
Cc1ccc(NC(=S)NC(=O)c2ccccc2)c(C(=O)c2ccccc2)c1 | . | . | . | 14 | . | . | . | .
COc1cc2[nH]c(=S)n(NC(=O)c3ccccc3)c(=O)c2cc1OC | 4 | -9 | 6 | -1 | 2 | 36* | 50* | -4
COc1ccc(N2C(=O)CC(SCC(=O)O)C2=O)cc1 (stereo not given) | 0 | -22 | -1 | -19 | 0 | 6 | . | .
CCOc1ccc(C2C(C#N)=C(N)SC(N)=C2C#N)cc1OCC | 1 | -9 | -6 | -1 | -5 | 27* | 72* | 1
COc1ccc(C(=O)NNC(=O)C(Cc2ccc(O)cc2)NC(=O)c2ccccc2NC(=O)c2ccc(OC)cc2)cc1 (stereo not given) | 0 | 1 | -8 | 4 | 5 | 119* | 2 | -4
Cc1cccc(CS(=O)(=O)c2ncc(Cl)c(C(=O)NCc3ccccc3)n2)c1 | 1 | -1 | 21 | -7 | 11 | 26* | 5 | 46*
O=C(NCCn1ncccc1=O)Nc1ccccc1Cl | . | . | . | -16 | . | . | . | .
NC(N)=NS(=O)(=O)c1ccc(NC(=S)NC(=O)c2ccc3c(c2)OCO3)cc1 | -1 | -36 | 2 | -2 | 2 | 47* | 56* | -9
Cc1ccc(Cc2c(-c3ccc(C#N)cc3)nc3ccc(Br)cn23)cc1 | . | . | . | . | 4 | 42* | 47* | 2
Cc1csc(NC(=O)CSc2sc3c(O)cc(=O)[nH]c3c2C#N)n1 | 2 | -31 | -3 | -14 | -11 | 26* | 4 | 2
CC(=O)OC1CC2OC3C=C(C)CCC3(C)C1(C)C21CO1 (stereo not given) | . | . | . | . | 1 | 90* | 101* | 32*
CC(O)C(NS(=O)(=O)c1ccc(Cl)cc1)C(=O)OCC(=O)c1ccc2c(c1)NC(=O)CO2 (stereo not given) | 0 | -9 | . | 1 | 3 | 4 | . | .
COc1ccccc1NC(=S)N/N=C1\CC(C)(C)Oc2ccc(O)cc21 | 0 | -31 | 1 | . | -22 | -11 | . | .
CCCCn1c(=N)n(CC(=O)c2ccc(Br)s2)c2ccccc21 | 0 | -33 | 8 | -8 | 0 | 37* | 83* | 28*
CCOc1ccccc1N(CC(=O)Nc1cccnc1)S(C)(=O)=O | -1 | -20 | 0 | -11 | -6 | 1 | . | .
c1ccc(-c2cccc(CNc3nc(-c4ccccn4)nnc3-c3ccccc3)c2)cc1 | . | . | . | . | . | 33* | 36* | 25*
CCN(CC)C(=O)CSc1nc(N)c(C#N)c(-c2cccs2)c1C#N | 1 | -1 | -2 | -17 | -3 | 63* | 0 | -3
O=C(OCc1ccc([N+](=O)[O-])cc1)c1cc([N+](=O)[O-])ccc1N1CCOCC1 | 1 | -17 | -3 | 14 | 22 | -16 | . | .
COc1cccc(-c2cc3c(=O)n(-c4ccccc4)c(=S)[nH]c3s2)c1 | 5 | -45 | -2 | -10 | 3 | 31* | 67* | -1
O=C(NN=Cc1ccc(O)cc1O)c1ccc(CN2C(=O)c3cccc4cccc2c34)cc1 | . | . | . | -14 | . | . | . | .
Cc1ccc(C)c(NC(=O)CSc2nc3ccccc3nc2N2CCOCC2)c1 | 1 | -7 | -7 | 7 | 2 | 4 | . | .
CCOc1ccc(/C(O)=C2\C(=O)C(=O)N(c3ccccn3)C2c2ccccc2F)c(C)c1 (stereo not given) | . | . | . | . | 10 | 34* | 67* | -5
N#CC(=Cc1ccc(O)cc1)C(N)=C(C#N)C#N | 1 | 47 | . | -17 | 21 | 64* | 7 | -4
CCOC(=O)C1=C(C)NC(C)=C(C(=O)OC)C1c1cccc([N+](=O)[O-])c1 (stereo not given) | 0 | 7 | -4 | -1 | -13 | 6 | . | .
COCCN(Cc1ccncc1)C(=O)Cc1ccc(SC(C)C)cc1 | . | . | . | -4 | . | . | . | .

Compound activity as filed in PubChem.
